D1 PAM – human D1 dopamine receptor positive modulation. potentiation, % at 10 µM. P21728. HEK293 TREx D1 cells, calcium flux, dopamine EC20 potentiation. 360,000 compounds, 0.036% hits; in the data active = potentiation above about 30%
D1 agonist – activates the human D1 dopamine receptor; HEK293 T-REx D1 cells, calcium flux, agonist mode; activation, % at 2 µM; 360,000 compounds, 1% hits; AID 504660; in the data active = activation above about 30%
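Tetracycline-induced HEK293 TREx D1 cells, force-coupled to calcium signalling, were dye-loaded with a no-wash calcium kit. Compound was pin-added after a 10 s baseline. Fluorescence was read kinetically at 1 cycle/s for 180 s, with calcium rises flagged as agonism.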
DRD3 agonist – D3 dopamine receptor (human) agonism; P35462; D3R DiscoveRx beta-arrestin cells, luminescence, 90 min; max activation, %; AID 652048; 410,000 compounds, 0.58% hits; in the data active = max activation above about 30%
Target sequence (P35462 whole entry, looked up): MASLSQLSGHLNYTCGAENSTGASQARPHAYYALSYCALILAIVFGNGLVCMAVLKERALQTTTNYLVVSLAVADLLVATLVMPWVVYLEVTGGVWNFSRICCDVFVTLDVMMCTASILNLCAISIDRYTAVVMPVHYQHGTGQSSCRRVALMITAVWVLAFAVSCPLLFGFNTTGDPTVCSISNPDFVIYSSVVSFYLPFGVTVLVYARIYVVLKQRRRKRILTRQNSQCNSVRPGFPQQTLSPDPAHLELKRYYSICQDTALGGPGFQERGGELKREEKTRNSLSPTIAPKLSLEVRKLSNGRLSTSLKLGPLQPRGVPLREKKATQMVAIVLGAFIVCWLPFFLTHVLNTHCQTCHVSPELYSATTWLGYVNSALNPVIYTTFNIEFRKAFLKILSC
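Agonist-mode cell screen: cells plated at 1500/well and incubated overnight at 37 °C, then exposed to library compounds for 90 min at 37 °C. Detection reagent was added for 30–60 min at room temperature, and luminescence was read.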
Chronic BCR inh – inhibitors of chronic active B-cell receptor signaling; 340,000 compounds, 0.05% hits; AID 493014; Potency, µM (series often up to 46.1 µM), actives largely listed as inhibitors; ABC-DLBCL IkBa-CBG/CBR reporter, luminescence ratio, 4 h; active = well fitted inhibition curve with a large enough effect in the signal ratio, with a control signal flat, not every such curve was filed as active; inconclusive = small, poorly fitted or top-dose-only effect, or effect the other way, or a change in a side signal; the % refers to the signal ratio
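Concentration-response series (up to 46 uM) were applied to TMD8 dual-reporter cells for 4 h at 37C with doxycycline. Green/red ratio, after filter-overlap correction, defined %Activity; red signal alone was normalised to basal cells and zero luminescence.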
DRD3 antagonist – antagonists of human D3 dopamine receptor | 360,000 compounds, 2.5% hits | D3R cells, DiscoveRx beta-arrestin luminescence, antagonist mode; active compounds read low | max response, negative = inhibition, % | P35462 | AID 652054; in the data active = max response below about -50%; inconclusive = no clear call, values can overlap the other calls
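Cells expressing the human receptor were seeded at 1500 cells/well, incubated overnight at 37 degrees C in 5% CO2, then exposed to library compounds with dopamine controls for 90 minutes at 37 degrees C before luminescent detection.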
D1 antagonist – blocks dopamine activation of the human D1 receptor; P21728; HEK293 TREx D1 cells, calcium flux, dopamine EC80; active compounds read low; activity change, negative = inhibition, % at 10 µM; 360,000 compounds, 3.2% hits; in the data active = activity change below about -30%
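HEK293 T-REx cells expressing inducible, force-coupled D1 receptor; no-wash Ca dye, 30–90 min RT. Cmpd → 180 s read at 1 Hz → EC80 DA → 180 s read.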
Hits are given with their value; i = inactive; ? = inconclusive; nt = no result shown. Sampled rows, rich in hits. Any-hit rate of the full collection: about 6%.

SMILES	D1 PAM	D1 agonist	DRD3 agonist	Chronic BCR inh	DRD3 antagonist	D1 antagonist
O=C(NCC(c1ccco1)N1CCc2ccccc21)C(=O)Nc1ccccc1F (centres undefined)	i	i	i	i	?	i
O=C(NCc1cccs1)C1CCCN(c2nc3ccccc3o2)C1 (centres undefined)	i	i	i	i	i	-46
Cc1ccc(NC(=O)C2CCN(S(=O)(=O)c3ccc(N4CCCC4=O)cc3)CC2)cc1Cl	i	i	i	i	i	-71
O=C(O)C1CCCCC1C(=O)Nc1ccccc1Cl (centres undefined)	i	i	i	i	i	i
O=C(N/N=C/c1ccccn1)c1ccccc1	i	i	i	?	i	i
CCC(=O)Nc1ccccc1-c1nc2ccccc2n(C(C)C(=O)Nc2ccc(OC)cc2)c1=O (centres undefined)	i	i	i	nt	nt	-31
CN(C)S(=O)(=O)c1ccc(Cl)c(NC(=O)COC(=O)c2cc(-c3ccccc3)nc3ccccc23)c1	i	i	36	?	i	i
CC(C)C(OC(=O)CNC(=O)c1ccccc1)C(=O)Nc1cc(C(F)(F)F)ccc1Cl (centres undefined)	i	i	nt	nt	nt	i
CCN1CCN(C(=O)c2cc3ccc(OC)cc3[nH]2)CC1	i	i	i	?	i	i
CN(C(=O)c1cc2n(n1)C(C(F)(F)F)CC(c1ccco1)N2)c1ccc(OC(F)(F)F)cc1 (centres undefined)	i	i	i	i	i	i
CCC(=O)NC(c1cccs1)c1cc([N+](=O)[O-])c2cccnc2c1O (centres undefined)	i	i	i	i	-69	i
Cc1cccc(N2CCN(C(=O)C3CCN(C(=O)c4cc5sccc5n4C)CC3)CC2C)c1 (centres undefined)	i	i	i	nt	nt	i
O=C(Cc1cccc2ccccc12)NCC(=O)Nc1ccccc1F	i	i	i	i	i	-51
CCOc1ccc(CCNC(=O)Cn2c(-c3cccs3)cc3ccccc32)cc1	i	i	i	nt	nt	i
CC(NC(=O)CN1C(=O)COc2ccc(Cl)cc21)c1ccccc1 (centres undefined)	i	i	i	nt	nt	i
Cc1cc(C(=O)N2CCN(Cc3ccc4c(c3)OCO4)CC2)cs1	i	i	i	i	-92	i
Cc1noc2ncnc(N3CCCC(C(=O)Nc4cccc(C(F)(F)F)c4)C3)c12 (centres undefined)	i	i	i	nt	nt	i
Cc1cccc(OCC(=O)Nc2cccc3cccnc23)c1C	i	i	i	nt	nt	-44.7
Cc1ccc(Cl)cc1NC(=O)CCCn1c(=O)c2cccn2c2ccccc21	i	i	i	nt	nt	i
CC(=O)c1sc(NC(=O)C2(F)C(F)(F)C(F)(F)C(F)(F)C(F)(F)C2(F)F)nc1C	i	i	i	?	?	-35
CCCCNc1cc(C)nc(NCc2ccccc2)n1	i	61.3	i	?	-62.6	-51.6
OC(Cc1ccccc1)c1ncc(-c2ccc(Cl)cc2)[nH]1 (centres undefined)	nt	nt	i	nt	i	nt
CCCCCCN1CCN(C2CN(Cc3cn(Cc4ccccc4)nn3)S(=O)(=O)C2)CC1 (centres undefined)	nt	nt	i	nt	-50.9	nt
CCCOc1ccc(Br)cc1/C=N/O	i	43	i	nt	i	i
CC1CCCCN1CCCNC(=O)c1cc(Sc2cccc(Cl)c2)nc2ccccc12 (centres undefined)	i	i	i	i	nt	-41.9
SMILES	D1 PAM	D1 agonist	DRD3 agonist	Chronic BCR inh	DRD3 antagonist	D1 antagonist
COc1ccc(N(C(=O)c2cc(OC)c(OC)c(OC)c2)S(=O)(=O)c2ccc(C)cc2)cc1	i	i	i	nt	nt	i
COc1cc(/C=N/NC(=O)c2ccc(N)cc2)ccc1OC(=O)c1cccc(C)c1	i	i	i	?	i	-41
Cn1c(-c2sccc2OCc2ccccc2)n[nH]c1=S	i	i	i	?	-53.7	i
CC(=O)Nc1ccc(-c2cc(C(=O)O)c3c(-c4ccccc4)[nH]nc3n2)cc1	i	i	i	nt	nt	-39
O=C(c1ccco1)N1CCN(CC(O)COc2ccc(Br)cc2)CC1 (centres undefined)	i	i	35	i	i	i
O=C1CC[C@@H](C(=O)N2CSC[C@@H]2C(=O)Nc2cccc(C(F)(F)F)c2)N1	nt	nt	i	nt	i	nt
COc1ccc(OC)c(C(=O)NC(CC(N)=O)c2ccc(NCCOc3ccccc3)c([N+](=O)[O-])c2)c1 (centres undefined)	i	i	i	i	i	i
NNC(=O)CN1C(c2ccc(Cl)cc2)=Nc2ccc(Br)cc2C1c1ccccc1 (centres undefined)	i	i	i	?	-59	i
Cc1ccc(NC(=O)CN2CCN(c3ccccc3F)CC2)cc1F	i	i	i	nt	nt	i
COC(=O)c1ccccc1NC(=O)c1nc(-c2ccc(C)cc2)n2c1CCCCC2	i	i	i	nt	nt	i
COC(=O)c1sccc1NC(=O)COc1ccc(C)cc1	i	i	i	?	-74.9	i
COc1ccccc1CNC(=O)c1ccc(CS(=O)(=O)c2ccc(C)cc2)o1	i	i	i	i	i	-50.2
C=C1CC[C@@H]2[C@](C)(CO)[C@H](O)CC[C@@]2(C)[C@@H]1C/C=C1/C(=O)OC[C@H]1O	nt	nt	i	nt	nt	nt
Oc1c(Cl)cc(Cl)cc1C=Nc1ccc2c(c1)OCCO2	i	i	i	i	-52	i
COc1ccc(N2CC(C(=O)OCC(=O)Nc3cccc(C)c3)CC2=O)cc1 (centres undefined)	i	i	i	i	i	-31
COc1ccc(-c2ccc(C)cc2)cc1[C@H]1[C@@H]2C=CCC[C@@]2(C)C(=O)N1Cc1ccccc1	i	i	i	i	-56	i
CCOC(=O)c1sc(N2C(=O)c3oc4ccccc4c(=O)c3C2c2ccc(C(C)(C)C)cc2)nc1C (centres undefined)	i	i	i	nt	nt	i
O=C(Cc1ccc(Cl)cc1)Nc1cc(S(=O)(=O)N2CCOCC2)ccc1N1CCCC1	i	i	i	i	i	i
COc1cc2c(cc1OC)C(COc1cccc(C(F)(F)F)c1)N(C(=O)c1ccc(S(=O)(=O)N3CCCC3)cc1)CC2 (centres undefined)	i	i	i	i	nt	i
CCOC(=O)c1ccccc1NC(=O)CCOc1ccccc1	i	i	i	nt	nt	i
Cc1cc(C)c(S(=O)(=O)NCc2ccc3c(c2)cc(C)n3C)c(C)c1	i	i	i	i	i	-37
CCN(CC)C(=O)c1sc(NC(=O)c2cccc([N+](=O)[O-])c2)c(C#N)c1C	i	i	i	i	i	i
CC1(C)C(\C=C/C=C\C=C/C=C2/N(CCCCS(=O)(=O)O)c3ccc4ccccc4c3C2(C)C)=[N+](CCCCS(=O)(=O)[O-])c2ccc3ccccc3c21	nt	nt	i	nt	nt	nt
CCOc1cc(/C=C(/C#N)C(=O)Nc2ccc(O)cc2)cc(Br)c1O	i	48	i	?	i	i
CN(CC(=O)Nc1cccc(F)c1)C(=O)c1cccc2ccccc12	nt	i	i	i	i	i
COc1ccc(-n2ncc(C(=O)NCc3cccs3)c2C2CCN(C(=O)OC(C)(C)C)CC2)cc1	i	i	i	nt	nt	i
CCOC(=O)C1(C(F)(F)F)N=C(c2cccnc2)OC(N2CCOCC2)=N1 (centres undefined)	i	i	i	i	-58.9	i
